Assay outcomes from PubChem BioAssay.
FBPA coupling cs: counter-screen for Giardia aldolase inhibitors: coupling enzyme system. coupling enzyme system counterscreen, AmpLite Red fluorescence. activity change, negative = inhibition, % at 58.2 µM, hits read low. 0.67% of 290,000 active. AID 2472; in the data active = activity change below about -30%
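Final compound at 57.5 uM, incubated 10 min at RT with coupling enzyme reagent (glyceraldehyde-3-phosphate), then 20 min with substrate and AmpLite Red detection. Fluorescence read at 525/598 nm; tests interference with the coupling assay, not aldolase inhibition.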
Sfp inh: inhibitors of Bacillus subtilis Sfp phosphopantetheinyl transferase. Biochemical Sfp PPTase activity, qHTS. Potency, µM, actives largely listed as inhibitors. 3.5% of 310,000 active. Q9F4F7;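 also: the enzyme is Sfp with the accession as filed and its product quenches rhodamine fluorescence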
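Buffer: 50 mM Hepes-Na pH 7.6, 10 mM MgCl2, 0.01% Nonidet P-40, 0.01% BSA. Enzyme 15 nM, pre-exposed to compound 15 min; substrates then added and fluorescence change tracked over 30 min.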
Giardia kill: kills Giardia lamblia | activity change, % at 7.66 µM, hits read low | Giardia lamblia trophozoite viability | AID 540267 | 0.15% of 340,000 active; in the data active = activity change below about -80%; inconclusive = between about -30% and that limit;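 also: parasites exposed to compound for two days anaerobically before the ATP read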
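Luminescence from cellular ATP indicates surviving trophozoites (100 cells/well) following 48 hrs anaerobic compound treatment at 37 deg C; signal develops 15-30 min at room temperature.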
ELG1 DNA repair: inhibitors of ELG1-dependent DNA repair in HEK293T cells; HEK293T ELG1-luciferase reporter, luminescence, 16 h; DNA damage induced by 5-fluorouridine; 2.3% of 330,000 active; Potency, µM (highest dose often 46.1 µM), most hits filed as inhibitors; AID 504467; also: nearly all actives have a fitted effect of over 55% in size
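Overnight (16 hr) co-exposure of 2,000 cells/well to 5-fluorouridine and compound at 37 °C preceded detection. Luciferase was quantified via ONE-Glo luminescence; loss of signal denotes inhibition.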
Numbers stand for hits; - = inactive; ? = inconclusive; . = no result shown. Rows were chosen to be rich in hits. Some 5.5% of all compounds tested hit in one or more screens of this group. Unless noted, calls follow the shape of the dose curve; as a rule, active = well fitted curve in the direction sought with a large enough effect; inconclusive = small, poorly fitted or top-dose-only effect, or another doubt; inactive = no such curve, though single readings can be large; an effect the other way counts as inactive or inconclusive.

SMILES	FBPA coupling cs	Sfp inh	Giardia kill	ELG1 DNA repair
COc1ccc(CCNC(=O)c2ccc(-c3ccc([N+](=O)[O-])cc3Cl)o2)cc1	-	50µM	-	-
CC(/C=C/c1ccc(C)o1)=C\C(=O)O	-	10µM	-	-
O=C(Nc1cc(S(=O)(=O)Nc2ccc(Cl)cc2)ccc1N1CCCCC1)c1ccc(F)cc1	-	14.1µM	-	?
COc1ccc(C2=Nn3c(nnc3-c3ccccc3C)SC2)cc1	-	44.7µM	.	.
O=C(NCCc1ccccn1)c1nc(Cn2cc(Br)cn2)no1	-	-	-	-
COc1ccc(Cl)cc1CC=NNC(=O)c1cccc(C)c1O	.	.	-	.
CC1Sc2ccc(S(=O)(=O)N3CCC(C(=O)N(C)Cc4ccco4)CC3)cc2NC1=O (configuration not stated)	.	-	-	?
Oc1cc(-c2ccncc2)cc2cccnc12	.	.	-	16µM
O=C(NCc1ccccn1)C1(C(F)(F)F)C/C(=C\Cc2ccccc2)CCCO1 (configuration not stated)	-	56µM	-	.
c1ccc(CNc2ccnc(-c3ccc4c(c3)OCO4)n2)cc1	-	-	.	.
CC[C@@H](C)[C@@H](CO[C@@H](Cc1ccccc1)C(=O)N[C@@H](CCS(C)(=O)=O)C(=O)OC(C)C)NC[C@@H](N)CS	-	-	.	.
CCCn1c(C(C)Nc2nc(-c3cc(Cl)c(N)c(Cl)c3)cs2)nc2cc(Cl)c(N3CCCCC3)cc21 (configuration not stated)	-	-	-	-
Cn1cccc1C(=O)OCC(=O)Nc1ccc2c(c1)OCO2	-	-	-	?
CCOC(=O)CC(Nc1nc(N2CCOCC2)nc(N2CCOCC2)n1)c1ccccc1Cl (configuration not stated)	-	-	-	9.2µM
COc1ccccc1C(=O)NC(=O)OCCn1c(C)cnc1[N+](=O)[O-]	-	-	-82	-
Cc1cccc(NC(=O)COc2coc(CN3CCN(c4ccccc4)CC3)cc2=O)c1	.	.	-	-
CCOc1cc(/C=C/C(=O)c2ccc(OC)c(CN3CCOCC3)c2)cc(Br)c1O	-	-	-	18µM
CO[C@H]1COC(=O)[C@H](C)NC(=O)C/C=C\[C@@H](C)[C@@H](NS(=O)(=O)c2ccc(C)cc2)COC(=O)[C@H](OCc2ccccc2)/C=C\[C@@H]1C	-	-	.	.
Cc1onc(-c2c(F)cccc2Cl)c1C(=O)N[C@H]1C(=O)N2[C@H]1SC(C)(C)[C@H]2C(=O)O	-	-	.	.
O=C(NCCCn1ccnc1)c1noc2c1CCc1ccccc1-2	-44	-	-	-
COc1ccccc1N1CCN(CC(=O)Nc2ccc(S(=O)(=O)N3CCCCCC3)cc2)CC1	.	.	-	?
COc1ccc(-n2nnnc2Sc2ccc(S(=O)(=O)N3CCOCC3)cn2)cc1	-	44.7µM	-	-
O=c1cc(-c2ccc(O)cc2)oc2cc(O[C@H]3OC(CO)C(O)C(O)C3O)cc(O)c12 (some centres not stated)	-	-	.	.
O=C(c1cc(=O)[nH]c2ccccc12)N1CCN(S(=O)(=O)c2ccc(Cl)cc2)CC1	.	.	-	23µM
Cc1nc(Nc2nc(CSc3nc4ccccc4[nH]3)cc(=O)[nH]2)nc2ccccc12	-	-	-	13µM
SMILES	FBPA coupling cs	Sfp inh	Giardia kill	ELG1 DNA repair
COC(=O)c1c(NC(=O)CC2Nc3cc(C)c(C)cc3NC2=O)sc(C)c1C (configuration not stated)	-	56.2µM	-	-
O=C(c1cc(-c2ccccc2Cl)nc2ccccc12)N1CCC1	.	.	-	-
Cc1nc2ccc(NC(=O)c3ccccc3)cc2s1	-	-	-	?
CCN(C(=O)COc1ccc(N(C)S(=O)(=O)c2ccc(NC(C)=O)cc2)cc1)C1CCCCC1	.	.	-	21µM
COc1ccccc1CNc1nc(-c2ccccc2CN(C)C)nc2ccccc12	-	-	.	.
CC(NC(=O)/C(C#N)=C/c1cccs1)c1ccccc1 (configuration not stated)	-	-	-	-
C=CCn1c(SC(F)F)nc2scc(-c3ccco3)c2c1=O	-	?	-	-
N[C@H](COP(=O)(O)O)C(=O)O	.	-	.	.
Fc1ccccc1COc1ccc(Br)cc1CNCc1ccncc1	-	79µM	-	?
Cn1cccc1/C=N/NC(N)=S	-	56.2µM	-	-
O=C(CCl)Nc1cc(SCC(O)CO)cc([N+](=O)[O-])c1 (configuration not stated)	-	71µM	-	3.3µM
Cc1ccc2nc(SCC(=O)Nc3ccccc3N3CCOCC3)c(C#N)cc2c1	-	-	-	4.1µM
COc1ccc(-n2nnc3c(SCC(=O)Nc4ccc5c(c4)OCCO5)ncnc32)cc1	-	12.6µM	.	-
CCc1nc2ccc(C(=O)N3CCN(c4ccccc4)CC3)cc2nc1CC	.	-	-	-
Cc1nc(-c2ccc(O)c(O)c2)cs1	-	56.2µM	-	?
CCOc1ccc(S(=O)(=O)N2CCN(C(=O)c3cc4ccccc4o3)CC2)cc1	.	.	-	?
Cc1cc2c(nc1C)CCCN2C[C@H](C)O/N=C1/[C@H]2O[C@@H]2[C@@H](O)[C@H]2[C@H]1CCn1c(=O)n(-c3ccccc3)c(=O)n12	-	-	.	.
CCN(CC)S(=O)(=O)c1ccc2[nH]c(=O)c3ccccc3c2c1	-	-	-	-
CCNC(=S)NNC(=S)NCc1ccccc1	-	56µM	-	-
COc1ccc(O[C@H]2C=C[C@@H](c3ccccc3)O[C@H]2COC(=O)CC/C(C)=N\O[C@@H](C)CN2CCCc3nc(C)c(C)cc32)cc1	-	-	.	.
COc1ccccc1CNc1ccnc(-c2ccccc2OC)n1	-	79µM	.	.
CCCCCCn1c(CN2CCN(C(=O)c3ccco3)CC2)nc2c1c(=O)n(C)c(=O)n2C	-	-	-	13µM
Cc1ccc(CS(=O)(=O)Cc2ccc(C(=O)NC3CCCCCC3)o2)cc1	-	-	-	18µM
CCCCCCCc1c(C#N)c(N)[nH]c(=S)c1C#N	-	-	-	?
O=C(c1ccc(-c2ccccc2Cl)o1)N1CCC1	.	.	-	?
SMILES	FBPA coupling cs	Sfp inh	Giardia kill	ELG1 DNA repair
COCCN1Cc2cccc(C(=O)Nc3cccc(-c4nc5ccccc5[nH]4)c3)c2C1=O	-	-	-	4.11µM
COc1cc(C2C(C(=O)N3CCOCC3)=C(C)NC3=C2C(=O)CCC3)ccc1OC(C)=O (configuration not stated)	-33	?	-	-
Cc1cc(NC(=O)CSc2nnc(-c3ccccc3)n2Cc2ccco2)no1	-	-	-	-
CC(=O)Nc1ccccc1NC(=O)C/C(C)=N/NC(=O)C(=O)N1CCCCC1	-	-	-	-
COCCn1c(SCC(=O)NCCc2ccccc2)nnc1-c1ccco1	-	-	-	-
C[C@H](NC(=O)c1ccco1)C(=O)NCc1cccs1	.	.	-	-
